Source: PubChem BioAssay
A selection follows.
TGFb inhibitor: TGF-b pathway inhibition; HepG2 CAGA-GFP TGF-b/SMAD3 reporter, GFP fluorescence, 18 h; TGF-beta stimulated, 500 pg/mL final; Potency, µM (highest dose often 46.1 µM), most hits filed as inhibitors; hit rate 1.2% among 410,000; AID 588855; note: nearly all actives have a fitted effect of over 65% in size
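Smad-responsive CAGA-GFP expression was quantified in HEPG2 cells exposed to compounds and 500 pg/mL final TGF-beta for 18 h at 37 degrees C; unstimulated wells defined full inhibition.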
HepG2 tox: HepG2 cytotoxicity, counter-screen for TGF-b inhibitors. HepG2 CAGA-GFP viability, ATP luminescence, 18 h. Potency, µM (titrated, usually from 46.1 µM), most hits filed as cytotoxic. hit rate 0.76% among 410,000
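HepG2 CAGA-GFP cells (1000/well, DMEM with 1% FBS) received compound, then TGF-beta at 500 pg/mL final, and were incubated 18 hours at 37 degrees C. Viability was read by CellTiter-Glo luminescence. Media-only wells were set as complete cell-killing and DMSO as no toxicity.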
S2 tox: reduces viability in counter-screen for ATXN expression inhibitors; Potency, µM (doses to about 56.7 µM), usual class: cytotoxic; S2 cells (HEK-293 line with an ATXN2-luciferase reporter) viability, CellTiter-Fluor protease fluorescence, 24 h; hit rate 0.49% among 400,000; note: nearly all actives have a fitted effect of over 40% in size
ATXN2 expr inh: inhibitors of ATXN2 expression; HEK-293 ATXN2-luciferase reporter, luminescence, 24 h; Potency, µM (doses to about 57 µM), hits mostly inhibitors; hit rate 0.72% among 360,000; note: nearly all actives have a fitted effect of over 55% in size
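qHTS (up to 57 uM final) was run with 24 h compound exposure of reporter cells at 37 °C. Each well was multiplexed: SteadyGlo luminescence measured ATXN2-luciferase expression after a fluorogenic Gly-Phe-AFC viability readout (25 uM final).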
Large screens that a line does not name were inactive. Calls come from the whole dose curve; as a rule, active = well fitted curve in the direction sought with a large enough effect; inconclusive = small, poorly fitted or top-dose-only effect, or another doubt; inactive = no such curve, though single readings can be large; an effect the other way counts as inactive or inconclusive.

OC1(c2ccc(Cl)cc2)CCN(Cc2c[nH]c3ccccc23)CC1	TGFb inhibitor inconclusive, ATXN2 expr inh inconclusive
Cc1ccc(NC(=O)Nc2ccc3nc(N4CCN(C)CC4)cc(C)c3c2)cc1F	S2 tox inconclusive
CCc1ccccc1Nc1nn2c(=O)c3ccc(C(=O)Nc4cc(C)cc(C)c4)cc3nc2s1	S2 tox inconclusive, ATXN2 expr inh inconclusive
CN1C[C@H](CNC(=O)OCc2ccccc2)C[C@H]2c3cccc4c3c(cn4C)C[C@@H]21	none (no result: TGFb inhibitor, HepG2 tox, ATXN2 expr inh)
O=C(O)[C@H](O)[C@@H](O)C(=O)O	none
